Most compounds without a hit are left out; they make up all but 10% or so of the library.
12-hLO inh: qHTS Assay for Inhibitors of 12-hLO (12-human lipoxygenase) | AID 1452, 2008 | Potency, µM (top dose mostly 57.1 µM), actives largely listed as inhibitors | actives 0.12% (n = 150,000) | Polyunsaturated fatty acid lipoxygenase ALOX12 (Homo sapiens), P18054 | purified 12-hLO, xylenol orange hydroperoxide absorbance; active = well fitted inhibition curve with a large enough effect; inconclusive = small, poorly fitted or top-dose-only effect; note: nearly all actives have a fitted effect of over 55% in size
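Lipoxygenase turnover measured by absorbance at 573 and 405 nm after Fe-XO development. Human 12hLO 150 nM, arachidonate 40 uM, pH 7.0 Hepes buffer with detergent; 15 min compound preincubation, 30 min reaction.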
ALDH1A1 block: qHTS Assay for Inhibitors of Aldehyde Dehydrogenase 1 (ALDH1A1) | Potency, µM (top dose mostly 75.3 µM), actives largely listed as inhibitors | actives 7.3% (n = 220,000) | Purified ALDH1A1, NADH fluorescence, propionaldehyde substrate | Aldehyde dehydrogenase 1A1 (Homo sapiens), P00352
Target sequence (P00352 whole entry, looked up): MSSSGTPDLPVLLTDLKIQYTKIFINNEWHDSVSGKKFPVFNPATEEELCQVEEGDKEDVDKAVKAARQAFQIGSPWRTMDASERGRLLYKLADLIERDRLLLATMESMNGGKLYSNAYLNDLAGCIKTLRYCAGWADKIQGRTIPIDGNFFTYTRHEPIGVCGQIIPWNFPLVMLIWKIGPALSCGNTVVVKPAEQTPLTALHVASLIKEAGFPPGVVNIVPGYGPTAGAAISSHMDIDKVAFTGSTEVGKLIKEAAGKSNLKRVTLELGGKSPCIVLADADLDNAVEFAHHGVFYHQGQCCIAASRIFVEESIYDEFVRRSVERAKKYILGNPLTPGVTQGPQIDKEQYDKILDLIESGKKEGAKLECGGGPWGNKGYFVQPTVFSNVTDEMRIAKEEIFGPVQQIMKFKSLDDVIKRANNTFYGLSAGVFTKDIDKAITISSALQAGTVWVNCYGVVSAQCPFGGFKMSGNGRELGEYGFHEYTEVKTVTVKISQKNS
HPGD inh: qHTS Assay for Inhibitors of HPGD (15-Hydroxyprostaglandin Dehydrogenase); 15-hydroxyprostaglandin dehydrogenase [NAD(+)] (Homo sapiens), P15428; purified HPGD, NADH fluorescence kinetic, PGE2 substrate; Potency, µM, hits mostly inhibitors; actives 4.3% (n = 150,000)
Target sequence (P15428 whole entry, looked up): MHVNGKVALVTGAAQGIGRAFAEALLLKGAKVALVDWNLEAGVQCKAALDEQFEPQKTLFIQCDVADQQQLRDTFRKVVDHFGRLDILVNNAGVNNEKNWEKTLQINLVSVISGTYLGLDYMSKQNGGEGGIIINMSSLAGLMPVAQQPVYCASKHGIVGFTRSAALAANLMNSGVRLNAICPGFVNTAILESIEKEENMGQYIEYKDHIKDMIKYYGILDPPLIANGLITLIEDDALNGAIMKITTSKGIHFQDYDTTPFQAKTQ
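20 nM HPGD preincubated 15 min at room temperature with compound in 50 mM Tris-HCl pH 8, 0.01% Tween 20. Started with 1 mM NAD+ and 30 uM prostaglandin E2; NADH fluorescence (360/450 nm) read 5 times over 30-s intervals, last minus first.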
PNC assembly inh: High Content Assay for Compounds that inhibit the Assembly of the Perinucleolar Compartment; actives 3.1% (n = 140,000); activity change (PNC), negative = inhibition, % at 10 µM; PC3M PTB-GFP, PNC prevalence imaging, 16 h; hits give low values;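 active = readout at or below -70, meaning at least 70% loss of cells showing the perinucleolar compartment, a nuclear body marking cancer cells; inconclusive = readout between -30 and a set limit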
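Read-out is percentage of cells bearing a perinucleolar compartment, from automated 20x imaging of fixed, Hoechst-stained PC3M PTB-GFP cells. Cells were seeded 4 h, then exposed 16 h to compound (23 nl of library stock) in duplicate plates.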
Lamin A splicing: qHTS Assay for Modulators of Lamin A Splicing. actives 0.01% (n = 200,000). HeLa LMNA splicing GFP/RFP minigene ratio, 48 h. Potency, µM (series often up to 46.1 µM), hits mostly inhibitors; active = well fitted inhibition curve with a large enough effect in the signal ratio, with a control signal flat, not every such curve was filed as active; inconclusive = small, poorly fitted or top-dose-only effect, or effect the other way, or a change in a side signal; the % refers to the signal ratio
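Read-out is the ratio of GFP to DsRed2 object intensity, acquired by 488 nm laser-scanning cytometry on HeLa lamin A-EGFP minigene reporter cells. Compound incubation 48 hrs at 37 °C in Opti-MEM with 2% FBS; DMSO 0.5% final.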
Numbers stand for hits; 0 = inactive; ? = inconclusive; - = no result shown; [ ] = another dose, or the depositor's remark. Unless noted, calls come from the whole dose curve; as a rule, active = well fitted inhibition curve with a large enough effect (not every such curve was filed as active); inconclusive = small, poorly fitted or top-dose-only effect, or another doubt; inactive = no such curve, though single readings can be large or run the other way.

SMILES | 12-hLO inh | ALDH1A1 block | HPGD inh | PNC assembly inh | Lamin A splicing
Cc1ccc(C(=O)NCC2CCCO2)cc1[N+](=O)[O-] (stereo not drawn) | 0 | 0 | 0 | 0 | 0
CNC(=S)N/N=C/c1ccc(OCC(=O)Nc2c(C)cc(C)cc2C)c(OC)c1 | 0 | 0 | 0 | 0 | 0
Nc1sc2c(c1C(=O)NCCc1ccccc1)CCC2 | - | 20µM | - | - | -
Cc1nn(C)cc1/C=N/O | 0 | 0 | 0 | 0 | 0
COc1ccc(C)cc1-n1nnnc1SCc1cn2ccsc2n1 | 0 | 14µM | 0 | 0 | 0
S=c1[nH]c2ccc(Cl)cc2[nH]1 | 0 | 8.9µM | 10µM | 0 | 0
CCC1CCCCN1S(=O)(=O)c1ccc(NC(=O)CSc2ncccc2C(=O)O)cc1 (stereo not drawn) | 0 | ? | 14.1µM | 0 | 0
COc1ccc(Cl)cc1NC(=O)NCCc1c(C)nn(C)c1C | - | - | - | - | 0
O=C(CC12CC3CC(CC(C3)C1)C2)NCc1ccncc1 | 0 | 0 | 0 | -84 | 0
COc1ccc(/C=C(/NC(=O)c2ccccc2)C(=O)N/N=C/c2ccc3c(c2)OCO3)cc1OC | 0 | 0 | 31.6µM | 0 | 0
CCOC(=O)c1sc(NC(=O)CSc2nnc(Cc3ccccc3)o2)c(C#N)c1C | 0 | 0.56µM | 2µM | 0 | 0
COc1ccc(NC(=O)C2(c3ccc(NC(=O)c4ccc(OC)cc4)cc3)CCCC2)cc1 | 0 | ? | - | 0 | 0
COC[C@H]1O[C@@H](c2c(OC)cc(OC)cc2OC)[C@H](OC)[C@@H](OC)[C@@H]1OC | - | 0 | 0 | - | -
Cc1ccc(-c2nnn(CC(=O)N(Cc3cccs3)C(C(=O)NC3CCCC3)c3ccco3)n2)o1 (stereo not drawn) | 0 | 22µM | 0 | 0 | 0
CC(C)[C@@H](CC(=O)N[C@@H]1CCNC[C@H]1C(=O)N[C@H](CC(=O)N[C@@H](CCC(=O)O)CC(=O)O)Cc1c[nH]c2ccccc12)NC(=O)C[C@H](Cc1c[nH]c2ccccc12)NC(=O)[C@@H]1CCCC[C@H]1N | 0 | 0 | 0 | - | -
COc1cc2c(=O)n(Cc3ccccc3)c(=O)n(CC(=O)NCc3ccco3)c2cc1OC | 0 | 1.41µM | ? | 0 | 0
CC(NC(=O)COc1ccccc1-c1ccccc1)c1ccccc1 (stereo not drawn) | 0 | 0 | 0 | 0 | ?
Cc1ccccc1NC(=O)CSc1nc2cc3c(cc2cc1C)CCC3 | 0 | 0 | 0 | 0 | ?
CCOc1cc(/C=N/NS(=O)(=O)c2ccccc2)ccc1OS(=O)(=O)c1ccc(C)cc1 | 0 | 8.9µM | 0 | 0 | 0
C1=CC2c3ccccc3NC(c3ccncc3)C2C1 (stereo not drawn) | 0 | 10µM | 22µM | 0 | 0
COc1ncc2nc(C)c(=O)n(Cc3ccc(F)cc3)c2n1 | - | 0 | - | - | 0
CC1CC(=O)NN=C1c1ccc(NCCO)c([N+](=O)[O-])c1 (stereo not drawn) | 0 | 0 | 0 | 0 | 0
CCCCC(c1nnnn1C1CCCC1)N1CCN(C(=O)c2ccco2)CC1 (stereo not drawn) | 0 | 11µM | 0 | ? | 0
Cc1cccc(NC(=O)c2sc3nc4n(c(=O)c3c2C)N=C(c2ccc(F)cc2)CS4)c1C | - | - | - | - | 0
O=C(c1ccco1)N1CCC2(CCN(Cc3nccs3)CC2)CC1 | 0 | 0 | 0 | - | -
SMILES | 12-hLO inh | ALDH1A1 block | HPGD inh | PNC assembly inh | Lamin A splicing
CC(=O)N(C(C)=O)n1c(C)nc2sc3c(c2c1=O)CCCC3 | - | 0 | - | - | 0
CC(=O)c1ccc(OC2OCCOC2Oc2ccc(C(C)=O)cc2)cc1 (stereo not drawn) | 0 | 0 | 0 | 0 | ?
c1cc2c3c(c1)c1c(n3CCNC2)CCCC1 | 0 | 0 | 0 | - | -
CCOC(=O)C1=C(C)Nc2ncnn2C1c1ccc(N(C)C)cc1 (stereo not drawn) | 0 | 17.8µM | - | 0 | 0
O=C(c1ccc(Cl)cc1)N1CCC(O)(CSc2ccc(Cl)cc2)CC1 | 0 | 16µM | 0 | 0 | 0
CCOc1ccc(-c2nc(CSCC(=O)N3CCN(c4cccc(C(F)(F)F)c4)CC3)c(C)o2)cc1 | - | - | - | - | 0
O=C(C1CCN(c2ccc(N3CCOCC3)nn2)CC1)N1CCc2ccccc2C1 | 0 | ? | ? | 0 | ?
O=C1CCC/C1=c1\s/c(=C\c2cccnc2)c(=O)n1-c1ccccc1 | 0 | 6.3µM | 0 | 0 | 0
O=C(c1ccco1)N1CCC2(CC1)CN(c1cccc(-c3ccccc3)c1)C2 | 0 | ? | ? | - | -
Cn1c(=O)c2[nH]c(COCc3nc4c([nH]3)c(=O)n(C)c(=O)n4C)nc2n(C)c1=O | 0[11.4 µM] | 0[13.5 µM] | 0 | - | -
COc1ccc(Cl)cc1-n1c(N)c(C(N)=O)sc1=S | 0 | ? | 28µM | 0 | 0
Cc1ccc(NC(=O)CN2C(=O)CC(c3ccc(C)c(C)c3)=Nc3ccccc32)cc1 | - | - | - | - | 0
NC(=O)C1CCN(C(=O)CN2CCCc3ccccc32)CC1 | 0 | 20µM | ? | 0 | 0
CC(C)CC(=O)NC(=S)Nc1ccc(NC(=O)c2ccco2)cc1 | 0 | 0 | 14µM | 0 | 0
Cn1c(=O)c2c(nc(NCc3ccc4c(c3)OCO4)n2Cc2ccccc2F)n(C)c1=O | 0 | 13µM | 0 | 0 | 0
CC/C=C1/OC(=O)c2ccccc21 | 0 | ? | 0 | - | -
CCCCCCCCCCCCC/C=C/[C@@H](O)[C@H](CO)NC(C)=O | - | 0 | - | - | -
O=C(NCCc1cn2ccsc2n1)c1cccs1 | 0 | ? | 25µM | 0 | 0
CCN(CC)c1ccc(CNc2ccc(Br)cn2)cc1 | 0 | 7.1µM | 0 | 0 | 0
COc1cccc2cc(C(=O)C3=C(O)C(=O)N(Cc4ccco4)C3c3cccnc3)oc12 (stereo not drawn) | 0 | 5.62µM | 0 | 0 | 0
Cc1cccc(NC(=S)N2CCCCCC2)c1 | 0 | ? | 0 | -106 | 0
CCCn1c(-c2ccc(F)cc2)nc2c(NCCN(CC)CC)nc(C)nc21 | 0 | ? | ? | - | -
COc1cc(NC(=O)c2nnn(CC(=O)Nc3cc(C)ccc3C)c2N)cc(OC)c1 | - | - | - | - | 0
CC(=O)c1c(C)oc2c(Br)cc(NS(=O)(=O)c3ccc(Br)cc3)cc12 | - | - | - | - | 0
CN(C)c1ccc(C(=S)N2CCN(C(=S)Nc3cccc4ccccc34)CC2)cc1 | - | 16µM | - | - | -
SMILES | 12-hLO inh | ALDH1A1 block | HPGD inh | PNC assembly inh | Lamin A splicing
COC(=O)CCC(=O)Nc1cc(S(=O)(=O)Nc2ccc(Cl)cc2)ccc1N1CCOCC1 | 0 | 20µM | ? | ? | 0
CN(C)C(CNC(=O)c1ccc2c(=O)n(-c3ccccc3F)c(=S)[nH]c2c1)Cc1ccccc1 (stereo not drawn) | - | 13µM | - | - | 0
NC1=NC(=O)/C(=C/c2cn(Cc3ccccc3)c3ccccc23)S1 | 0 | 0 | 28µM | 0 | ?
COc1ccc(N2CCN(C(c3ccccc3)c3sc4nc(-c5ccco5)nn4c3O)CC2)cc1 (stereo not drawn) | - | - | - | - | 0
COc1ccccc1CNS(=O)(=O)c1cc2c3c(c1)CCN3C(=O)CC2 | - | - | - | - | 0
Cc1nn(C)c(C(=O)NNC(=S)NCC(C)C)c1Cl | 0 | 0 | 0 | -114 | ?
Cc1cc(OI)c(C(C)C)cc1-c1cc(C(C)C)c(OI)cc1C | 0[0.00818 µM] | 0 | 0 | - | ?
CCCCOC(=O)Cn1c(=O)c2c(nc3n2CCCCN3c2ccc(C)cc2)n(C)c1=O | 0 | ? | 0 | -127 | ?

Screening data as filed in PubChem.
